# From PubChem BioAssay AID1578 (Sanford-Burnham Center for Chemical Genomics, 2009)
# The whole screen tested about 290,000 compounds, of which about 3,000 (1%) were called active. Many of the other results were omitted from the sample, so actives are more common in it than they were. Values without a mark were called inactive. Cut-off read from the data, not from the text of the source: active = inhibition mostly above about 36% (no sharp cut-off); inactive = mostly below about 34%.
# Experiment: NOD1 signaling inhibitors, primary screen, cell-based, luminescence, uHTS (AID 1578);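 note: HEK-293T reporter cells stimulated with the NOD1 agonist gamma-tri-DAP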
# Details: NOD1-driven NF-kB luciferase reporter cells, at 4 µM, hits give high values
row,SMILES,inhibition
1,c1ccc2c(CSc3ncnc4nc[nH]c34)cccc2c1,71.3% (active)
2,N#Cc1c(Cl)nc(SCc2ccccc2)nc1-c1ccccc1,32.4%
3,Cc1cccc(COCC(CC(C)C)N2CCN(C(=O)c3ccc(C(C)(C)C)cc3)CCC2=O)c1 (stereo not drawn),77% (active)
4,COc1ccc(/C=C/C(=O)Oc2ccc(C)cc2)cc1,-12.4%
5,O=C1NC(=S)N/C1=C/c1cccnc1,16.2%
6,Fc1cccc(/C=N/Nc2ccc3ccccc3n2)c1,2.4%
7,CCCCc1c(O)nc(SCC(=O)c2ccccc2)n(-c2ccccc2)c1=O,-1.5%
8,COc1ccc(CNCCC(c2ccc(OC(C)C)cc2)c2ccccc2OC)cc1OC (stereo not drawn),-0.9%
9,O=C(C[n+]1cc(-c2ccc(F)cc2)n2c1CCC2)Nc1nc(-c2ccc(F)cc2)cs1,11.7%
10,CCC1(C)Cc2ccccc2-c2nc3n(c(=O)c21)CCS3 (stereo not drawn),5.3%
11,O=C(O)c1cccc(Nc2ccc([N+](=O)[O-])cn2)c1,-19.2%
12,Cc1cc(C(=O)CSc2nnc(-c3ccccc3F)o2)c(C)n1Cc1cccs1,58.1% (active)
13,O=S(=O)(N/N=C\c1c(F)cccc1Cl)c1ccc(Cl)cc1,-0.4%
14,c1ccc2c(c1)OCC(CNc1ncnc3sccc13)O2 (stereo not drawn),57.1%
15,CC(=O)Nc1ccc(NC(=O)CSc2nnc(NC(=O)C3CC3)s2)cc1,-6.1%
16,COc1ccc(S(=O)(=O)NCc2ccncc2)cc1OC,24.7%
17,Cc1cccc(C)c1NC(=S)NCCc1ccc(O)c(O)c1,-28.1%
18,COCCN=C1NN=C(c2cc(C)n(CC3CCCO3)c2C)CS1 (stereo not drawn),9.1%
19,c1ccc(Cc2nnc(Sc3ccccc3)c3ccccc23)cc1,40.8%
20,CCCCCCn1c(CN2CCCCC2C)nc2c1c(=O)n(C)c(=O)n2C (stereo not drawn),-20.6%
21,COc1ccc(NC(=O)c2ccc(S(=O)(=O)N(C)C)cc2)cc1,-41.1%
22,COc1ccc(OC)c(C2=NS(=O)(=O)N(C)C(C(=O)N3CCC4(CC3)OCCO4)=C2)c1,-6.5%
23,O=C(/C=C/c1cccc(OCc2ccccc2)c1)c1cccnc1,36.4%
24,Cc1cc(=O)[nH]c(N/N=C/c2cn(CCC#N)nc2-c2ccccc2)n1,-41.6%
25,CCCCn1c(NC(=O)CC)c(C#N)c2nc3ccccc3nc21,-7.1%
26,O=C1N/C(=N\N=C\c2ccc3ncccc3c2)SC1Cc1ccc(SC(F)F)cc1 (stereo not drawn),-44%

row,SMILES,inhibition
1,Cc1ccccc1-c1nc(CN2CCCC2c2ccc(F)cc2)c(C)o1 (stereo not drawn),-29.5%
2,CC(Cl)C(=O)c1c[nH]c2ccccc12 (stereo not drawn),-10.4%
3,CCCCN(Cc1ccccc1)S(=O)(=O)c1c(N)n(C)c(=O)n(C)c1=O,-10.5%
4,CCCC(C)NC(=O)c1cc(Cl)ccc1OC (stereo not drawn),-0.3%
5,CC(C)Cn1c(N)c(C(=O)COC(=O)c2ccc(O)cc2)c(=O)n(C)c1=O,-0.8%
6,CCN(CC)S(=O)(=O)c1ccc(N=Cc2c(C)c(C#N)c(=O)n(C)c2O)cc1,-9.8%
7,CC(=O)Nc1ccc(S(=O)(=O)NCc2nc(-c3ccccc3)no2)cc1,-7.6%
8,CCOc1ccc(C(C)NC(=S)NCc2ccc(F)cc2)cc1 (stereo not drawn),8.6%
9,CC1=NN(c2cccc(C(=O)O)c2)C(=O)/C1=C\C=C\c1ccco1,-11.6%
10,CCN1C(=O)C(O)(CC(=O)/C=C/C=C/c2ccccc2)c2ccccc21 (stereo not drawn),-4.8%
11,O=C(NCCc1ccccc1)C(=O)NCC1OCCN1S(=O)(=O)c1ccc(Cl)cc1 (stereo not drawn),-1.1%
12,O=C(O)c1ccc(NC(=O)c2cccc(N3C(=O)C4C5CCC(C5)C4C3=O)c2)cc1 (stereo not drawn),-29.6%
13,COc1ccc(CNc2ncnc3cc(OC)c(OC)cc23)cc1OC,-17%
14,CCOc1ncccc1C(=O)Nc1nnc(C)s1,-28.7%
15,COc1ccc(-c2csc(NC(=S)NC(=O)c3ccc(S(=O)(=O)N(C)C)cc3)n2)cc1OC,-1.9%
16,COc1nc(NC(C)(C)C)nc(Oc2ccc(=O)n(-c3ccccc3)n2)n1,-3.3%
17,CCOc1ccccc1NC(=O)c1cc(C(=O)c2cc(OC)ccc2O)coc1=N,-9.3%
18,COc1ccccc1C(=O)NC(=S)/C=C1/N(C)c2ccccc2C1(C)C,90.4% (active)
19,Cc1c(C(=O)N2CCCCC2)nn(-c2ccc(Cl)cc2)c(=O)c1C#N,-10.3%
20,COc1ccc(S(=O)(=O)NCc2ccc(C(=O)O)cc2)cc1,40.7% (active)
21,COc1cc(/C=N/Nc2cccc3cccnc23)cc(OC)c1O,50.8% (active)
22,CCCCCCCCCCCC(=O)NC(C(=O)OCC)C(O)c1cccc([N+](=O)[O-])c1 (stereo not drawn),34.1%
23,COc1ccccc1NC(=O)C(=O)N/N=C/c1cccs1,-36%
24,COCCN=C1OC(=O)N2C(=O)C3=C4[C@@H](C[C@H]5C(=O)N(c6ccccc6)C(=O)[C@H]5[C@H]4[C@@]12Cc1ccccc1)[C@H]1C(=O)N(c2ccccc2)C(=O)[C@H]1[C@H]3C,4.5%
25,COc1ccc(NC(=O)C2CC(=O)OC2c2ccccc2)cc1 (stereo not drawn),-23.5%
26,Cc1cc(=O)n2[nH]c(C)c(-c3ccccc3)c2n1,-4.2%

row,SMILES,inhibition
1,O=[N+]([O-])c1cc(Cl)c2cccnc2c1O,-7.9%
2,O=C(O)c1cccc(CN2C(=O)S/C(=C/c3cccc([N+](=O)[O-])c3)C2=O)c1,1.5%
3,Cc1ccc(NC(=O)c2cncc(Br)c2)c([N+](=O)[O-])c1,5.4%
4,O=S(=O)(c1ccccc1)c1ncc(C(F)(F)F)cc1O,-25.1%
5,Fc1cccc(CNc2ncnc3cc(Cl)ccc23)c1F,0.2%
6,O=C1c2cccnc2C(=O)N1c1cccc(-c2nc3ccccc3o2)c1,-23.4%
7,CC12CCC(C(=O)O)(c3nc(C#N)c(C#N)nc31)C2(C)C (stereo not drawn),-25.8%
8,O=C(O)c1ccc(-c2ccc(Cl)cc2Cl)o1,-54%
9,Cc1cc(=O)n(C)c2ccc(S(=O)(=O)N3CCOCC3)cc12,-9%
10,COc1cc2[nH]c(C(=O)NN)c(N)c2cc1OC,-7.9%
11,CS(=O)(=O)c1ccc(C(=O)NCCN2C(=O)S/C(=C\c3cccnc3)C2=O)cc1[N+](=O)[O-],93.4% (active)
12,CCNc1nc(NC(C)C)nc(Oc2ccc(/C=N/O)cc2)n1,-10.5%
13,CCC/C(O)=C1\C(=O)CCCC1=NCCc1c(C)[nH]c2ccc(OC)cc12,65.4% (active)
14,CCN1C(=O)CS/C1=N\S(=O)(=O)c1ccccc1,4.8%
15,CCn1c(Cc2ccccc2)nnc1SCC(=O)Nc1cc(C)on1,5%
16,COc1ccc(-c2cc3nc[nH]c(=O)c3s2)cc1,-1.7%
17,Cc1cccc(Cn2nnc3c2C(=O)c2ccccc2C3=O)c1,68.5% (active)
18,CCOC(=O)/C(=C/c1ccc(OC(=O)c2ccccc2)cc1)C(C)=O,-13.5%
19,CCOC(=O)CSc1nc(-c2ccccc2)nc2ccc(F)cc12,-21.7%
20,Cc1nc2c(ccc3nc(NC(=O)C4CC4)sc32)s1,69% (active)
21,COc1ccccc1C(=O)Nc1ccc2c(c1)CCCN2C(=O)c1cccs1,-18.3%
22,COc1ccc(Cl)cc1NC(=O)CSc1nc(C)cc(C)n1,-29.7%
23,Cc1ccccc1CN1CCC(Oc2ccc(C(=O)NCc3ccccn3)cc2)CC1,17%
24,c1ccc2c(c1)CCN(c1ncnc3nc[nH]c13)C2,-40.8%
25,Cc1ccc(NC(=O)c2cc(-n3cnnc3)ccc2Cl)c(C)c1,63.4% (active)
26,CC1CCCCC1NC(=S)Nc1ccc(Cl)cc1Cl (stereo not drawn),42.2% (active)

row,SMILES,inhibition
1,Clc1ccc(-n2nnc(-c3nccs3)n2)cc1Cl,110% (active)
2,Cc1ccc(NC(=O)CN(C)CC(=O)Nc2c(C)cccc2C)c(Br)c1,-5.8%
3,CCC(=O)c1c(OCc2ccccc2)ccc2c(C)cc(=O)oc12,3.9%
4,Oc1csc(Cc2nc(-c3ccc(-c4ccccc4)cc3)cs2)n1,31.2%
5,O=C(O)c1ccc(N/N=C/c2ccc3c(c2)OCO3)cc1,80.4% (active)
6,Cc1ccc2c(=O)cc(C(=O)NC3CCS(=O)(=O)C3)oc2c1 (stereo not drawn),-12%
7,O=C(O)CCCC(=O)Nc1ccc(Oc2ncnc3cc(Cl)ccc23)nc1,-10.7%
8,N#CCSc1n[nH]c2nc3c(c(=O)n12)C1(CCCC1)Cc1ccccc1-3,16.8%
9,CN(C)S(=O)(=O)c1cccc(NC(=S)N/N=C/c2cc(Br)ccc2O)c1,-11.2%
10,O=C(Nc1cccc(-c2cnc3ccccc3n2)c1)c1ccccc1,-0.8%
11,COc1ccc(C(O)c2nc3ccccc3n2C)cc1OC (stereo not drawn),33.1%
12,CC1CCC(C(=O)NC(C(=O)N2CCN(c3ccccn3)CC2)C(C)C)CC1 (stereo not drawn),68% (active)
13,CCOC(=O)c1cnn(-c2ccccc2)c1-n1cccc1C(=O)C(=O)Nc1ccccc1,-28.7%
14,O=C(O)CSCC(=O)N1CCc2c([nH]c3ccccc23)C1C(F)(F)F (stereo not drawn),-8.5%
15,Cc1ccc(NC(=S)NCC(O)c2ccccc2)c(C)c1 (stereo not drawn),-31%
16,COc1ccccc1CNC(=O)C(C)n1nc(C)n2c(cc3occc32)c1=O (stereo not drawn),-26.7%
17,O=[N+]([O-])c1ccc(N=Nc2c(Cl)cc(O)cc2Cl)cc1,16.5%
18,O=C(N/N=C/c1ccccn1)c1ccc([N+](=O)[O-])cc1,67.9% (active)
19,CC(=O)OC(C(=O)NC1CCCCC1)c1ccc(Cl)c(Cl)c1 (stereo not drawn),-34.6%
20,COc1ccc(Oc2ccc(N/C=C3\CCCC3=O)cc2)cc1,-29.4%
21,CC(=O)Nc1ccc(Br)c2ccccc12,-4.6%
22,COc1ccc(-n2c(Cc3cccn3C)nnc2SCC(=O)Nc2ccc(C)c(Cl)c2)cc1,75.8% (active)
23,CCOC(=O)CON1C(=O)C(=O)N(OCC(=O)OCC)C2CCCCC21 (stereo not drawn),-26.3%
24,CC(C)[C@H](NC(=O)C1CCN(S(=O)(=O)c2ccccc2)CC1)C(=O)NCc1ccccn1,-25.4%
25,Oc1ccccc1C=Nc1ccccc1-c1nc2ccccc2[nH]1,-7.6%
